# In the library only some 2.7% were active in any assay of this set; here they are far more common.
# ERG Ets-DNA blk: blocks human ERG Ets domain binding to DNA; P11308; fluorescence polarization, His-ERG Ets domain / labelled DNA; Potency, µM (highest dose often 76.9 µM), inactives show at the top dose FP activity, negative = inhibition, hits mostly inhibitors; 370,000 compounds, 0.028% hits; AID 624246; active = well fitted inhibition curve with a large enough effect in the polarisation, with a control signal flat; inconclusive = small, poorly fitted or top-dose-only effect, or effect the other way, or a change in a side signal; inactive = no such curve, though single readings can be large or run the other way; the % refers to the polarisation;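 also: polarization taken with two DNA probes labelled with fluorescein and Texas red; potency is read from the fitted curve at half-maximal effect; % of control where 0% means no effect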
#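 His-tagged ERG Ets domain (1 uM in the protein solution; 300mM KCl, 50mM Tris-HCl, 1mM EDTA, 1mM DTT, pH 7.5) received compound, then a probe mix of 5 nM fluorescein-DNA and 100nM Texas-615-DNA. Fluorescence polarization was read for both dyes.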
# 12-LOX inh: ALOX12 (human) lipoxygenase inhibition; 580,000 compounds, 1.1% hits; AID 1671190; purified 12hLO, xylenol orange hydroperoxide absorbance; Potency, µM (titrated, usually from 108 µM), without a hit: at the top dose activity change, negative = inhibition, hits mostly inhibitors; also: potency is read from the fitted curve at half-maximal effect; % is scaled to controls: 0 for no effect and ±100 for the full control effect
#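 Hydroperoxide product was detected by ferrous iron/xylenol orange as the 573 to 405 nm absorbance ratio. Arachidonic acid at 40 uM (final) was turned over for 30 min at room temperature by 150 nM human 12hLO, pH 7.0 Hepes buffer, after 15 min compound preincubation.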
# A549 tox-1: counter-screen for Nrf2 inhibitors: cytotoxicity in A549 cells; A549 ARE-Fluc cells, CellTiter-Fluor viability, 18-24 h; Potency, µM (doses to about 46 µM), without a hit: top-dose activity change, negative = cytotoxicity, most hits filed as inhibitors; 390,000 compounds, 0.16% hits; AID 504648; also: potency is read from the fitted curve at half-maximal effect; % is scaled to controls: 0 for no effect and ±100 for the full control effect
#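 A549 ARE-Fluc cells in 5% FBS OPTI-MEM, 5000 cells/well, rested 2 h then exposed to compounds in concentration-response for 18-24 h at 37 °C. Viability by CellTiter-Fluor fluorescence (Ex 405/Em 525) after 30 min; luciferase luminescence (BugLite, 15 min, RT) read afterwards.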
# Nrf2 block: inhibitors of Nrf2 signaling. A549 ARE-Fluc reporter, luciferase luminescence, 18-24 h. Potency, µM (top dose mostly 46 µM), without a hit: top-dose activity change, negative = inhibition, actives largely listed as inhibitors. AID 504444. 360,000 compounds, 2.1% hits; also: potency is read from the fitted curve at half-maximal effect; % is scaled to controls: 0 for no effect and ±100 for the full control effect; nearly all actives have a fitted effect of over 60% in size
#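 Quantitative HTS in A549 cells stably bearing an antioxidant response element-firefly luciferase construct. Inhibition of Nrf2-driven transcription was scored by luminescence after 18-24 h of compound exposure at 37 °C.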
# LDHA block: blocks human lactate dehydrogenase A | P00338 | purified LDHA, NADH/diaphorase-resazurin fluorescence; hits give low values | activity change, % (values are at about 110 or 230 µM) | 480,000 compounds, 0.15% hits; in the data active = activity change below about -30%; inconclusive = mostly about -25% to -30%;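 also: plate controls were DMSO wells for no effect and wells without enzyme for full effect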
#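 Enzyme activity of human lactate dehydrogenase 5 (2 nM; 0.06 mM NADH, 0.2 mM pyruvate, 5 min, RT) is measured via a resazurin/diaphorase fluorescence readout of residual NADH.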
# Nrf2 activator: activates Nrf2 signaling; AREc32 ARE-luciferase reporter (MCF7-derived line), luminescence, 24 h; Potency, µM (doses to about 46.1 µM), inactives show at the top dose activation, usual class: activators; 410,000 compounds, 0.31% hits; also: potency is read from the fitted curve at half-maximal effect; % of control where 0% means no effect; nearly all actives have a fitted effect of over 65% in size
#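 Nrf2 activation is followed as ARE-luciferase induction in the AREc32 line after one day of compound treatment; luminescence is read with Steady-Glo.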
# FLuc counter 3: counter-screen for Nrf2 inhibitors: firefly luciferase enzyme inhibition. shares compounds with Nrf2 block. purified firefly luciferase, luminescence inhibition. Potency, µM (highest dose often 57.5 µM), without a hit: top-dose activity change, negative = inhibition, most hits filed as inhibitors. 1,400 compounds, 4% hits. AID 720522; also: potency is read from the fitted curve at half-maximal effect; % is scaled to controls: 0 for no effect and ±100 for the full control effect; nearly all actives have a fitted effect of over 65% in size
# Target sequence (P08659 whole entry, looked up): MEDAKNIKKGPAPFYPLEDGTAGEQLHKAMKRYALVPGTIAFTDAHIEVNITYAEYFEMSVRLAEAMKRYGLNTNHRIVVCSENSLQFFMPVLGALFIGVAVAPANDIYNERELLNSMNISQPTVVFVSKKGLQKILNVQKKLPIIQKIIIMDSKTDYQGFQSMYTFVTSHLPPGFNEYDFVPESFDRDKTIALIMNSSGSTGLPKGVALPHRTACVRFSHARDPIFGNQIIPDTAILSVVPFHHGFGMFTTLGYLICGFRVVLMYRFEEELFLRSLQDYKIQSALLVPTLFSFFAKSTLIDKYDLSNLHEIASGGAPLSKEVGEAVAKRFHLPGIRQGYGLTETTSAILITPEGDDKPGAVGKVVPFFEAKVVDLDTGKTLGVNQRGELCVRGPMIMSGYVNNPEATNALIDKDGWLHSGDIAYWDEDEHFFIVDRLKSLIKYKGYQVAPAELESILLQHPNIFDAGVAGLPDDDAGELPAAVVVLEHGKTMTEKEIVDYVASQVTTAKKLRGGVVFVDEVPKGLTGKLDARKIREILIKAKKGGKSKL
# A549 tox-2: counter-screen for Nrf2 inhibitors: cytotoxicity in A549 ARE cells; A549 ARE-Fluc cells, cytotoxicity counterscreen; Potency, µM (titrated, usually from 46.1 µM), without a hit: at the highest dose activity change, negative = cytotoxicity, hits mostly inhibitors; 1,400 compounds, 2% hits; shares compounds with Nrf2 block;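 also: potency is read from the fitted curve at half-maximal effect; cells exposed to compounds for 18 to 24 hours; % is scaled to controls: 0 for no effect and ±100 for the full control effect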
# Nrf2 ARE inh: confirmation of Nrf2 inhibitors in A549 ARE reporter cells; A549 ARE-firefly luciferase reporter, luminescence; shares compounds with Nrf2 block; Potency, µM (doses to about 46.1 µM), without a hit: at the highest dose activity change, negative = inhibition, usual class: inhibitors; 1,400 compounds, 74% hits; also: potency is read from the fitted curve at half-maximal effect; % is scaled to controls: 0 for no effect and ±100 for the full control effect; nearly all actives have a fitted effect of over 65% in size
# Active calls of the source: *; ? = inconclusive; nt = not tested or not shown; [ ] = remark or other dose. Unless noted, calls follow the shape of the dose curve; as a rule, active = well fitted curve in the direction sought with a large enough effect; inconclusive = small, poorly fitted or top-dose-only effect, or another doubt; inactive = no such curve, though single readings can be large; an effect the other way counts as inactive or inconclusive.
SMILES,ERG Ets-DNA blk,12-LOX inh,A549 tox-1,Nrf2 block,LDHA block,Nrf2 activator,FLuc counter 3,A549 tox-2,Nrf2 ARE inh
COc1cc(/C=C/c2nc3ccccc3s2)cc(OC)c1O,115%,?,-6%,23%,-5,10%,nt,nt,nt
O=C(c1cnc(N2CCN(c3ccccn3)CC2)c2ccccc12)N1CCN(c2cccc(Cl)c2)CC1,-2%,-6%,-30%,5.8µM*,0,0%,4%,-22%,8.2µM*
CCOc1ccc(NC(=O)CCc2c(C)c3ccc(C)cc3oc2=O)cc1,nt,-29%,nt,nt,-23,nt,nt,nt,nt
Cc1ccc(S(=O)(=O)N2CCN(c3ncnc4sccc34)CC2)cc1,-13%,1%,-8%,7.3µM*,2,1%,-2%,4%,8.2µM*
CC(C)n1cc(/C=C/c2cc[n+](C)cc2)c2ccccc21,17%,?,?,2.3µM*,-3,0%[9.22 µM],2%,?,6.5µM*
C/C(=N\NC(N)=S)c1ccc2c3c(cccc13)CC2,nt,?,nt,nt,-12,nt,nt,nt,nt
CC(=O)Nc1ccc2nc(-c3cccn3C)[nH]c2c1,-5%,-6%,0%,?,-5,7%,nt,nt,nt
CC(Oc1ccc(C#N)cc1)C(=O)c1cccc(Cl)c1 (configuration not stated),nt,?,nt,nt,-2,nt,nt,nt,nt
N#Cc1cccc(NC(=O)CNc2cccc(S(=O)(=O)N3CCCC3)c2)c1,2%,-12%,?,7.3µM*,3,4%,2%,-7%,?
COc1ccc(N2CCN(c3ncnc4c3[nH]c3ccccc34)CC2)cc1,-8%,-6%,-10%,5.8µM*,-1,4%,1%,0%,2.9µM*
C1=C/C(=C2/C=Cc3ccccc32)c2ccccc2N1,nt,nt,nt,nt,nt,nt,-15%,?,6.5µM*
Cc1ccc(S(=O)(=O)C(C#N)c2nc3ccccc3nc2N2CCN(C)CC2)cc1C (configuration not stated),8%,?,?,?,0,0%,nt,nt,nt
C(=C\c1ccc2ccccc2n1)/c1ccccc1,6%,0%,0%,?,-3,16%,3%,?,7.3µM*
O=C(Nc1ccccc1)c1ccc(S(=O)(=O)N2CCOCC2)cc1,-6%,0%,7%,?,-6,0%,nt,nt,nt
CC[N+](CC)(CC)c1ccc(/C=C/c2ccc3ccccc3n2)cc1,nt,nt,nt,nt,7,nt,24µM*,9.2µM*,2.1µM*
Fc1cccc(Cl)c1/C=N/Nc1c(Cl)cc(Cl)cc1Cl,nt,?,nt,nt,-6,nt,nt,nt,nt
COc1ccc(/C=C/c2cc(-c3ccc(C)cc3)o[n+]2C)cc1,0%,-13%,?,8.2µM*,-2,-2%,-2%,?,2.9µM*
c1ccc(CCN(Cc2ccccc2)Cc2cccc(OCc3ccccc3)c2)cc1,nt,?,nt,nt,-1,nt,nt,nt,nt
Cc1ccc(SCc2nc(-c3ccc(C(=O)Nc4cc(C)ccc4C)cc3)oc2C)cc1,0%,-21%,-3%,5.8µM*,4,1%,-2%,-6%,7.3µM*

# Assay outcomes as filed in PubChem BioAssay.
